Most compounds without a hit are left out; they make up all but 2.7% or so of the library.
CHT block = human CHT choline transport inhibition; CHT-expressing cells, membrane potential dye, choline response; hits give low values; B-score at 10 µM; Q9GZV3; hit rate 0.86% among 310,000; AID 488975;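 active means B-score over 3 SD under the library average, and starting fluorescence ratio not unusually high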;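 further: choline stimulus applied at its EC90 after an EC20 pre-addition; B-score computed on integrated fluorescence ratio after choline addition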
ANO1 activ = mouse TMEM16A channel activation, primary screen | AID 623877 | B-score at 10 µM | HEK293 TMEM16A/YFP-H148Q/I152L, iodide quench fluorescence; hits give low values | hit rate 0.3% among 340,000;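 active means fluorescence-ratio B-score plate-corrected deviation score at least 3 library SD below zero, with starting fluorescence score within 5 deviations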;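 further: channel opened by trigger with iodide after compound preincubation; score built on the fluorescence ratio of max minus min over baseline; more negative score means more quench and so TMEM16A activation or potentiation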
IDE cell activ = activators of human insulin-degrading enzyme in cells | HEK cells, FAbeta-B cleavage, fluorescence polarization; 0% vehicle, 100% cell-free pure enzyme wells | activation, % at 5.96 µM | hit rate 0.073% among 340,000 | AID 493087;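 active means activation above the mean of all tested compounds plus 3 SD, set per screening campaign, cut at about 17% in these data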
IDE inh = inhibits human insulin-degrading enzyme in HEK cells | inhibition, % at 5.59 µM | hit rate 0.41% among 320,000 | FAbetaB cleavage, fluorescence polarization;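 active means percent inhibition above the average of all tested compounds plus 3 SD, set per screening campaign, cut at about 16% in these data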;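 further: IDE supplied by intact live HEK cells; FP after avidin binding of uncleaved biotin substrate so inhibition keeps polarization high; 0% = DMSO wells and 100% = 60 µM reference IDE inhibitor Ii1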
CHT PAM = allosterically activates the human high affinity choline transporter; Q9GZV3; CHT-expressing cells, membrane potential dye, choline EC20; hits give high values; LV-AA mutant CHT in HEK293 cells; B-score at 10 µM; hit rate 0.49% among 310,000; AID 488977;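 active means initial fluorescence not abnormally high and integrated response B-score, plate-corrected, over 3 SD above library mean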
ANO1 block = blocks the mouse calcium-activated chloride channel TMEM16A; HEK293 TMEM16A/YFP iodide influx fluorescence, ionomycin; normalized B-score (activity score, 25-100; higher = stronger inhibition) at 10 µM; hit rate 1.2% among 310,000;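 active means ratio plate-corrected score three or more library SD toward inhibition, starting fluorescence score within five deviations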;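 further: score derived from kinetic fluorescence span divided by baseline fluorescence per well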
TMEM16A reconf = TMEM16A (mouse) chloride channel inhibition, re-confirmation. shares compounds with ANO1 block. HEK293 TMEM16A/YFP-H148Q, iodide quench fluorescence; ionomycin added to raise cell calcium. inhibition, % at 10 µM. hit rate 39% among 2,300;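 active means mean duplicate percent inhibition, scaled so buffer wells are 0 and the reference blocker 100, over three buffer SD above buffer mean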
TMEM16A Ca cntr = calcium mobilization counter-screen hit for TMEM16A inhibitor series | hit rate 2% among 2,300 | shares compounds with ANO1 block | calcium response (% of ionomycin), % at 10 µM | TMEM16A/YFP HEK293, Fluo4 calcium mobilization;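 active means duplicate-averaged calcium signal over 20% of the ionomycin maximum, relative to buffer baseline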;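 further: each well's signal is peak minus trough fluorescence divided by its pre-addition baseline; 0% = buffer wells and 100% = ionomycin wells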
Parental YFP cnt = acts in parental YFP-HEK293 cells lacking TMEM16A, counter-screen. shares compounds with ANO1 block. iodide YFP quench, ionomycin. YFP ratio F(max-min)/F0 at 10 µM. 2,300 tested, under 10 active;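 active means yellow fluorescent protein signal ratio exceeding the buffer control mean by over 5 SD of those controls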;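 further: ratio is mean of duplicate wells from kinetic YFP trace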
ClC-1 inh = selectivity of TMEM16A inhibitors: inhibition of rat ClC-1 chloride channel. CHO ClC-1-YFP, iodide influx fluorescence quench; iodide control reads 0, buffer control 100. ratio percent, % at 10 µM. shares compounds with ANO1 block. 2,300 tested, under 10 active;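 active means duplicate-mean ratio percent above the mean of iodide-only control wells, which defines zero, plus 5 of their SD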;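 further: higher percent means stronger block of ClC-1 iodide influx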
* marks the source's active call; other numbers are inactive results; i = inactive; · = no result shown.

SMILES	CHT block	ANO1 activ	IDE cell activ	IDE inh	CHT PAM	ANO1 block	TMEM16A reconf	TMEM16A Ca cntr	Parental YFP cnt	ClC-1 inh
CC(C)Oc1cc(C(=O)NC2CCCCC2)c2ccccc2n1	i	i	0	9	i	i	·	·	·	·
O=C(NN1C(=O)NC2(CCCCC2)C1=O)c1ccc(Cl)s1	·	i	5	-4	·	·	·	·	·	·
Nc1ccc2c3c(cccc13)C(=O)N(c1ccccc1)C2=O	·	i	-14	·	·	·	·	·	·	·
COc1ccc(C(=O)N/N=C/c2ccc(N(C)c3ccccc3)cc2)cc1	i	i	·	4	i	25*	i	i	-1.1	2
CN(C)Cc1cc(O)c(CN(C)C)cc1O	i	i	-4	-4	i	i	i	i	-0.86	-6
O=C(c1cc(-c2ccccc2)nc2ccccc12)N1CCN(C2CCS(=O)(=O)C2)CC1 (centres undefined)	·	·	-1	-3	·	·	·	·	·	·
CCC1CCCCN1C1Sc2ccc(C(=O)OC)cc2NC1=O (centres undefined)	i	i	2	9	i	25*	i	i	-1.2	-9
CCOC(=O)C1=C(CSc2nc(-c3ccccc3)ccc2C#N)OC(N)=C(C#N)C1c1ccccc1 (centres undefined)	i	i	-1	6	i	i	i	i	-1.3	0
CS(=O)(=O)c1ccc2nc(NC(=O)CN3C(=O)NC4(CCCC4)C3=O)sc2c1	i	i	2	0	i	i	·	·	·	·
COc1cc(CCC(=O)NCCc2ccc(F)cc2)cc(OC)c1OC	i	i	6	-1	i	i	·	·	·	·
Cc1ccc(C)c(OCCC(=O)OCC(=O)Nc2ccc(C)c(S(=O)(=O)N3CCCCC3)c2)c1	i	i	-7	0	i	25*	i	i	-1.1	-14
CCOc1ccc(-n2c(-c3ccc(Br)cc3)c[n+]3c2CCCCC3)cc1	i	i	5	4	i	i	·	·	·	·
Cc1ccc(CN2CCC(=O)N2)cc1	i	i	3	7	i	i	·	·	·	·
CC(CNC(=O)CCS(=O)(=O)c1cc2c(cc1Cl)NC(=O)CO2)c1ccccc1 (centres undefined)	i	i	-6	2	i	i	·	·	·	·
CCN(CC)c1ccc(NC(=O)CCCCCN2C(=O)c3ccccc3C2=O)cc1	i	i	-1	1	i	25*	i	i	-0.9	-6
COc1ccc(NC(=O)c2cc(-c3cc(C)cc(C)c3O)n[nH]2)cc1Cl	i	i	-5	5	i	100*	i	i	-1.1	1
COc1ccc(S(=O)(=O)N2CCN(c3ccc(C)cc3C)CC2)cc1OC	i	i	4	0	i	25*	26%*	i	-0.95	-18
O=c1cc(C(F)(F)F)[nH]c2c(OC(F)(F)F)cccc12	i	i	5	7	i	100*	28%*	i	-1.1	-16
CCOC(=O)c1cccc(NC(=O)c2ccc(-n3cnnn3)cc2)c1	·	i	1	-1	·	·	·	·	·	·
Cc1ccc(N2CCN(CC(O)COC3CCCCC3)CC2)cc1 (centres undefined)	i	i	5	11	i	25*	i	i	-1.4	-5
CC(=O)c1ccc(NC(=O)Nc2cccc(Cl)c2)cc1	i	i	0	8	i	25*	54%*	i	-1.1	-27

Assay outcomes from PubChem.
